The values that follow come from PubChem BioAssay.

SMILES strings stand for the structures.

Assay [1] has as its system Human papillomavirus type 1a protein E7 (residues 44-93). The assay is described as follows: HPV1a E7 fragment binders on microarrays, primary screen, biochemical, small-molecule microarray, residues 44-93, 635 nm fluorescence (AID 1108).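 Also: E7 fragment applied at 1 µg/mL in TBST for 1 h at 4 C; score combines spot fluorescence with its signal to noise ratio.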 The note with it: small-molecule microarray binding, fluorescence 635 nm; higher = more signal.
Assay [2] is described as follows: modulators of HCV replicon luciferase signal, primary screen, HCV replication inhibitor project, Huh7 cells, luciferase reporter (AID 1109).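 Also: huh7 hepatoma cells harbouring a luciferase neomycin HCV replicon reporter; luciferase luminescence as measure of HCV replicon replication; test concentration not given here.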 The note with it: 48 h, higher = more signal. (In general: A replicon is a self-replicating genome or part of one, used to study replication in cells.)
Assay [3] addresses Left-right determination factor 2 (Homo sapiens) (UniProt O00292). As to the kind of experiment: LEFTY2 binders on small-molecule microarrays, primary screen, biochemical, small-molecule microarray, 635 nm fluorescence scan (AID 1110). As to conditions: LEFTY2 binding, higher = more signal.
The target of assay [4] is Calmodulin-1 (Homo sapiens) (UniProt P0DP23). As to the kind of experiment: CALM1 binders on microarrays, EGTA buffer, profiling panel, biochemical, small-molecule microarray, Cy5-labelled CALM1 (AID 1111).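 Also: labelled calmodulin applied in Tris saline Tween buffer holding calcium plus EGTA and DTT.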 The note with it: Cy5-CALM1 binding fluorescence, higher = more signal.
Assay [5] shares this target. As to the kind of experiment: calcium-bound CALM1 binders on microarrays, profiling panel, artefact control for SMM control-protein annotation, biochemical, small-molecule microarray, Cy5-labelled CALM1, plus calcium (AID 1112).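 Also: score merges spot fluorescence with signal to noise from triplicate slides.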 As to conditions: Cy5-CALM1 binding fluorescence, higher = more signal.
The nature of assay [6]: small-molecule microarray binders of probe aWnt5a, primary screen, biochemical, biotinylated probe, 635/667 nm fluorescence (AID 1113).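 Also: score merges 667 nm fluorescence intensity with signal-to-noise per printed feature.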 As to conditions: higher = more signal.
A short description of assay [7]: small-molecule microarray binders of probe aShh, primary screen, biochemical, biotinylated probe, 635/667 nm fluorescence (AID 1114).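 Also: probe is biotin-labelled aShh protein from a stem cell growth factor screen; measures binding of labelled protein to compounds printed on the slide; score merges feature fluorescence at 667 nm with signal-to-noise.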 As to conditions: higher = more signal.
The nature of assay [8]: small-molecule microarray binders of probe aNog, primary screen, biochemical, biotinylated probe, 635/667 nm fluorescence (AID 1115).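 Also: probe is biotinylated aNog protein used at 0.15 µg/mL for 1 h at 4 C; z-score combines 667 nm fluorescence of each spot with its signal to noise.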 The note with it: higher = more signal.
The target in assay [9] is Torsin-1A-interacting protein 1 (Homo sapiens) (UniProt Q5JTV8). The assay is described as follows: LAP1 binders from COS7 cell lysate, primary screen, small-molecule microarray, 635/667 nm fluorescence (AID 1116). The note with it: COS7-hLAP1 lysate binding, 635 nm fluorescence, higher = more signal.
Assay [10] addresses Alpha-bungarotoxin (Bungarus multicinctus) (UniProt P60615). The assay is described as follows: alpha-bungarotoxin binders on microarray, profiling panel, artefact control for SMM control protein annotation, biochemical, small-molecule microarray, Alexa647 label, 635/667 nm fluorescence (AID 1117). The note with it: alpha-BTX-A647 binding fluorescence, higher = more signal.

Torsin-1A-interacting protein 1 (Homo sapiens), sequence (Q5JTV8 whole entry, looked up): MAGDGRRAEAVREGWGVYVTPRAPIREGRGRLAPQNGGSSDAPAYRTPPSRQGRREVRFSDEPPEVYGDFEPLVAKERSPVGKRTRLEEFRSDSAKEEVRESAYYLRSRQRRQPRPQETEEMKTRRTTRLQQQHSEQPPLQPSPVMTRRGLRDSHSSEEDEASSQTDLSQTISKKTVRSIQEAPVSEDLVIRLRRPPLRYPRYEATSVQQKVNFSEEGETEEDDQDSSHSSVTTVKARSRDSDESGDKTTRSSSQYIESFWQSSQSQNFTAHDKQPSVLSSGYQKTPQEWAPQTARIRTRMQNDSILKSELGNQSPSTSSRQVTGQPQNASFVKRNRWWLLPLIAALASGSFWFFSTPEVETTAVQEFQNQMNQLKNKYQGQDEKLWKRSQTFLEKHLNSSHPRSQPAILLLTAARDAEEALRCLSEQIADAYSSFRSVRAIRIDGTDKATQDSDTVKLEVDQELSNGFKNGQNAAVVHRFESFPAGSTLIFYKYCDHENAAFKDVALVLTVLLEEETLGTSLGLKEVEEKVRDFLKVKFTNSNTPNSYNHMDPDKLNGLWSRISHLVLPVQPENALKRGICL
Alpha-bungarotoxin (Bungarus multicinctus), sequence (P60615 whole entry, looked up): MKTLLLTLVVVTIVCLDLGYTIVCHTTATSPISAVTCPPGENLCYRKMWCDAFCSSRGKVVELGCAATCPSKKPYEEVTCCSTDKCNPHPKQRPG
Left-right determination factor 2 (Homo sapiens), sequence (O00292 whole entry, looked up): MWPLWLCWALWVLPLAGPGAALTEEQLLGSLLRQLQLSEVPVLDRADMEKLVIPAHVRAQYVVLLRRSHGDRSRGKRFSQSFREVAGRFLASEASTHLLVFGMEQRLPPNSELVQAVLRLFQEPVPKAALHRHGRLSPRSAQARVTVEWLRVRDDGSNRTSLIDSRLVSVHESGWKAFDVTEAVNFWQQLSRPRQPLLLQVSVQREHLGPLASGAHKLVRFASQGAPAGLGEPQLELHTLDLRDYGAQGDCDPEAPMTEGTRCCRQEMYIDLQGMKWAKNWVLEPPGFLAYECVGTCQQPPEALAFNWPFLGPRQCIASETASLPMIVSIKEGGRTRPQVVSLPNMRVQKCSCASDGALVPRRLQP

As to `COC(=O)CC=C[C@@H](C)[C@@H](C=NO[C@H](C)c1cn([C@@H]2COC[C@H]2O)nn1)NS(=O)(=O)c1ccc(C)cc1`, the composite z-score in [1] is -0.12; in [3] it was 0.722; in [4] it was -0.0535; in assay [5] it was -0.646; in [6], -0.144; in [7], -0.237. Moreover, the values for the composite z-score in assay [8], in assay [9] and in [10] were -0.246, 0.0982 and -0.361, respectively. The z-score in assay [2] was -0.483.
On to `COc1cccc([C@H]2Oc3ccc(OC)cc3C(=NO[C@@H]3O[C@H](COC(C)=O)[C@@H](OC(C)=O)[C@H](OC(C)=O)[C@H]3OC(C)=O)[C@@H]2O)c1`, for which the composite z-score in assay [1] is 0.104; in assay [3], 0.507; in [4] it was -0.446; in assay [5], -0.552; in [6] it was 0.0206; in [7], 0.137. Also, the values for the composite z-score in [8], in assay [9] and in assay [10] were 0.124, -0.178 and -0.275, respectively. In [2], the z-score was -1.12.
Consider `COCCNC(=O)OCC1CCCC2(CC(OC(=O)NCc3ccc4c(c3)OCO4)CC(CCC(=O)N[C@@H](C)C(=O)OC)O2)O1` (stereo not given in full), for which the composite z-score in assay [1] was 0.953; in [3], 0.65; in [4], 0.332; in assay [5], -0.431; in [6], -0.0819; in [7], -0.0553. Besides, the composite z-score was -0.0645 in assay [8], 0.376 in assay [9] and 0.804 in assay [10]. Besides, the z-score in assay [2] is -1.26.
As to `CCc1cc2c(nc1CC)CCN(CCC(C)=NOC[C@H]1O[C@H](c3ccccc3)C=C[C@@H]1Oc1ccc(OC)cc1)C2`, the composite z-score is 0.371 in assay [1]; -0.0061 in [3]; -0.112 in assay [4]; 0.366 in assay [5]; -0.0944 in [6]; 0.0639 in assay [7]. Besides, the composite z-score was -0.0065 in assay [8], 0.76 in assay [9] and 0.292 in assay [10]. Further, the z-score in assay [2] is -3.16.
For the compound `CO[C@H]1COC(=O)[C@H](C)NC(=O)CC=C[C@@H](C)[C@H](OC)COC(=O)[C@@H](OCc2ccccc2)C=C[C@@H]1C`, the composite z-score in [1] was -0.112; in assay [3], 0.591; in assay [4], -0.306; in assay [5], -1.32; in assay [6], -0.233; in assay [7], -0.279. Further, the composite z-score was 0.0021 in assay [8], 0.129 in assay [9] and -0.233 in assay [10]. Besides, the z-score in [2] was -0.339.
In the case of `CCOC(=O)[C@H](CC(C)C)NC(=O)CCC1CC(OC(=O)NCCc2ccc(F)cc2)CC2(CCCC(COC(=O)NCCc3ccccc3OC)O2)O1` (stereo not given in full), the composite z-score in assay [1] was 1.29; in assay [3], 0.61; in assay [4], 1.57; in [5] it was 0.535; in assay [6], -0.119; in [7], 0.157. The composite z-score was -0.0787 in assay [8], 0.793 in [9] and 0.493 in [10]. Also, in assay [2], the z-score was -1.38.
As for `O=C1[C@H]2[C@H]3[C@H](O)[C@H](O)CC(=NOCc4ccccc4)[C@H]3CC[C@H]2C(=O)N1Cc1ccc2c(c1)OCO2`, the composite z-score in [1] was -0.249; in assay [3], 0.621; in assay [4], -0.208; in assay [5], -0.444; in assay [6] it was -0.091; in assay [7] it was -0.0553. In addition, the values for the composite z-score in assay [8], in [9] and in assay [10] were -0.243, 0.336 and 0.413, respectively. Besides, in assay [2], the z-score is -0.188.
`CC(C)=CCCC(C)=CCON=C1C[C@@H](O)[C@@H](O)[C@@H]2[C@@H]3C(=O)N(C(C)(C)C)C(=O)[C@@H]3CC[C@H]12`: the composite z-score in assay [1] is 0.356; in assay [3] it was 0.61; in [4] it was -0.327; in assay [5], -0.889; in assay [6], -0.118; in assay [7], -0.153. The composite z-score was -0.0446 in [8], 0.452 in assay [9] and 0.135 in [10]. The same compound showed a z-score in [2] of 0.217.
Regarding `CCCCC#C[C@@H]1C=C[C@H](Oc2cc(OC)c(OC)c(OC)c2)[C@@H](COC(=O)OCC)O1`, the composite z-score was -0.709 in assay [1]; 0.144 in assay [3]; -0.659 in assay [4]; -0.986 in assay [5]; -0.124 in assay [6]; -0.276 in assay [7]. Besides, the composite z-score is -0.158 in assay [8], 0.0606 in assay [9] and 0.624 in assay [10]. Moreover, in assay [2], the z-score is -0.548.
Take `CO[C@H]1COC(=O)[C@@H]2CCCN2C(=O)CC=C[C@@H](C)[C@H](OC)COC(=O)[C@@H](OCc2ccccc2)C=C[C@@H]1C`: the composite z-score is -0.556 in assay [1]; 1.04 in [3]; -0.584 in assay [4]; -1.15 in [5]; -0.0882 in [6]; -0.2 in assay [7]. The composite z-score was -0.408 in assay [8], 0.0642 in assay [9] and -0.178 in assay [10]. Moreover, the z-score in [2] was -0.389.
As for `CO[C@H]1COC(=O)CC=C[C@@H](C)[C@H](OC)COC(=O)CCC[C@@H]1C`, the composite z-score in [1] was -1.16; in [3] it was 0.797; in [4] it was -1.03; in [5], -1.29; in assay [6], -0.0751; in [7] it was -0.0709. Also, the values for the composite z-score in [8], in assay [9] and in assay [10] were -0.238, 0.389 and -0.069, respectively. In addition, the z-score in assay [2] is -1.3.
